The structures appear in SMILES notation. The panel holds about 83,000 compounds, 20% with a hit somewhere; the sample as a whole holds those more often.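 Cell lines were cultured in 96-well plates, exposed to a single compound concentration, and assessed for percent growth 48 hours later.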 Active and inactive are the calls of the source. Rule for the calls: active = growth percent below 10; inactive = the rest.

The test system of this assay is MDA-MB-468 breast. The experiment in a line: NCI-60 one-dose screen, 48 h (100 = growth as untreated, 0 = no growth, -100 = all killed). Particulars: 10 µM unless noted.
As to `CN(C)c1ccc(-c2c(NC(C)(C)C)nc3c(OCCc4ccccc4)cccn23)cc1`, the growth was -19.6% (active).

For `N#Cc1c(-c2cccs2)c(C#N)c(=O)n(Cc2nc3ccccc3[nH]2)c1N`, the growth is 88.5% (inactive).

As to `COc1cc(NCc2ccccc2O)c2ncccc2c1`, the growth is 90.4% (inactive). For `O=C(Nc1ccccc1)c1sc(-c2cccc(C(F)(F)F)c2)cc1O`, the growth is 92.3% (inactive).

As for `CCOc1cc2c(cc1OCC)C(c1cc(OC)c(O)cc1Cl)NCC2` (centres undefined), the growth is 61.4% (inactive). With `COc1ccc(-c2nc3sccn3c2-c2nc3c([nH]2)C(=O)c2ccccc2C3=O)cc1` the figure was 95% (inactive); with `COc1ccc(/C(=C2/O[C@@H]([C@H]3COC(C)(C)O3)[C@H]3OC(C)(C)O[C@@H]23)c2cc(OC)c(OC)c(OC)c2)cc1O`, 113% (inactive).

Turning to `CCNc1cc(-c2cccc(OC(F)(F)F)c2)nc2ccc(N3CCCC3)cc12`, the growth was -34.9% (active). For `COc1ccc(-c2ccc(O)c(C(=O)/C=C/c3cc(OC)c(OC)c(OC)c3)c2)cc1` the value was 85.2% (inactive); for `O=C(Nc1cnn2ccc(N3CCC[C@@H]3c3cc(F)ccc3F)nc12)N1CC[C@H](O)C1`, 88.7% (inactive); for `O=C(/C=C/c1cccc2ccccc12)Nc1ncc(Cc2ccccc2)s1`, -14.4% (active). With `COC(=O)c1c2c(c[n+]([O-])c1C)C(=O)C(NCc1ccccc1)=CC2=O` the figure was -57.7% (active); with `Cc1ccc2cc3c(N)c4c(C)ccc(C)c4nc3nc2c1`, 29.9% (inactive); with `COc1ccc2[nH]c(O)c(/C=c3/cc4c(c(-c5ccc(F)c(OC)c5)n3)=Nc3ccccc3-4)c2c1`, -70.4% (active).

The values above are taken from PubChem BioAssay (NCI).
